# Screening results deposited in PubChem BioAssay by National Center for Advancing Translational Sciences (NCATS).
# PNC assembly inh – perinucleolar compartment assembly inhibition; 140,000 compounds, 3.1% hits; AID 2417; activity change (PNC), negative = inhibition, % at 10 µM; PC3M PTB-GFP, PNC prevalence imaging, 16 h; stronger effect = lower value;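 active = readout at or below -70, meaning at least 70% loss of cells showing the perinucleolar compartment, a nuclear body marking cancer cells; inconclusive = readout between -30 and a set limit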;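 note: plate controls were DMSO wells for no effect and camptothecin positive control wells for full effect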
#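 Compounds are pinned in duplicate onto adhered PC3M cells stably expressing GFP-tagged PTB and incubated 16 h at 37 C. Cells are then fixed, nuclei stained with Hoechst, and PNC-positive cells counted.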
# IMPase cell inh – membrane-permeable compound that blocks inositol monophosphatase; P97697; CHO-M1 cells, IP1 accumulation, HTRF TR-FRET ratio; inhibition (IP1 accumulation), % at 46.1 µM; 120,000 tested, under 10 active; AID 901; active = well fitted curve in the direction sought with a large enough effect in the signal ratio, not every such curve was filed as active; inconclusive = small, poorly fitted or top-dose-only effect, or a change in a side signal; inactive = no such curve, though single readings can be large or run the other way; the % refers to the signal ratio;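 note: cells stimulated with carbachol in lithium chloride buffer; plate controls were DMSO basal wells for no effect and reference inhibitor wells for full effect; higher means more IMPase inhibition seen as more IP1 and lower FRET ratio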
#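 Elevated IP1 in lysates lowers TR-FRET signal (665/620 ratio and 620 channel reported). Cells were CHO-M1, given carbachol (50 uM as added) plus 50mM LiCl, pH 7.4, 30 min, 37C; compounds titrated up to 46 uM; AC50 by Hill equation.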
# IMPase Li cell – IMPase inhibition in cells with lithium potentiation. CHO-M1 cells, IP1 TR-FRET (IP-One), carbachol + lithium. 210,000 compounds, 0.35% hits. Potency, µM (titrated, usually from 59.4 µM), inactives show at the highest dose activity, negative = IMPase inhibition, actives largely listed as inhibitors. AID 1457; active = well fitted inhibition curve with a large enough effect; inconclusive = small, poorly fitted or top-dose-only effect; inactive = no such curve, though single readings can be large or run the other way;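 note: IP1 builds up when IMPase is blocked and the TR-FRET signal falls; potency is the fitted concentration of half-maximal effect; plate controls were basal vehicle for no effect and high inhibitor control for full effect; nearly all actives have a fitted effect of over 50% in size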
#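 CHO-M1, 2000 cells/well, 16–30 h culture; cpd + low Li+, 30 min 37C; lysis with d2-IP1/Eu-anti-IP1 Ab, 10 min RT; TR-FRET 665/620 ratio and 620 channel; AC50 via Hill.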
# ALDH1A1 block – ALDH1A1 (human) enzyme inhibition | P00352 | Purified ALDH1A1, NADH fluorescence, propionaldehyde substrate | Potency, µM (titrated, usually from 75.3 µM), for inactives: at the highest dose activity, negative = inhibition, usual class: inhibitors | 220,000 compounds, 7.3% hits;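 note: potency is the fitted concentration of half-maximal effect; plate controls were no enzyme wells and a reference inhibitor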
# Target sequence (P00352 whole entry, looked up): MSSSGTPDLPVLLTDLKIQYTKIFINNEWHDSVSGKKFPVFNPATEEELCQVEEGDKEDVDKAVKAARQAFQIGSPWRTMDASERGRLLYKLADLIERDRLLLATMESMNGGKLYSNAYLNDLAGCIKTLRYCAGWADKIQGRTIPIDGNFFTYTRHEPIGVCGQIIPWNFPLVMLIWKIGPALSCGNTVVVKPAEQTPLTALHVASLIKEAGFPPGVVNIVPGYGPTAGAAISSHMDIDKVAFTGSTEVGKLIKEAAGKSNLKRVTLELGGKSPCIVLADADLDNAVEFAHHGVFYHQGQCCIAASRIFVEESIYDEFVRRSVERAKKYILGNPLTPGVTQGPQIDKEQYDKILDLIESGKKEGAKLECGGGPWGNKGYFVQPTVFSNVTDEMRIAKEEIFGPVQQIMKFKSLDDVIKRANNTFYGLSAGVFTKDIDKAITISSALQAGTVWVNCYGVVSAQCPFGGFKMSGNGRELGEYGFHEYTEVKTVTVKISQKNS
# HPGD inh – blocks human HPGD enzyme activity. P15428. purified HPGD, NADH fluorescence kinetic, PGE2 substrate. Potency, µM, for the others: at the top dose activity change, negative = inhibition, actives largely listed as inhibitors. 150,000 compounds, 4.3% hits. AID 894; note: potency is the fitted concentration of half-maximal effect
#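 NADH formation kinetics: reaction with 30 uM PGE2 and 1 mM NAD+ (final), 20 nM enzyme, Tris-HCl pH 8 with Tween 20, after 15 min compound preincubation at room temperature. Fluorescence change, last versus first of five reads.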
# Starred values were filed as active, the others as inactive; ? = inconclusive; · = not tested or not shown; [ ] = dose if it differs, or a comment. A selection: hits, their analogues and other compounds. The true share with any hit is near 11%. Unless noted, calls come from the whole dose curve; as a rule, active = well fitted inhibition curve with a large enough effect (not every such curve was filed as active); inconclusive = small, poorly fitted or top-dose-only effect, or another doubt; inactive = no such curve, though single readings can be large or run the other way. Unless noted, % is set by controls: 0 for no effect and ±100 for the full control effect.
SMILES,PNC assembly inh,IMPase cell inh,IMPase Li cell,ALDH1A1 block,HPGD inh
COc1ccc(N(C(=O)c2ccco2)S(=O)(=O)c2ccc(F)cc2)cc1,39,10,28%,-1%,28µM*
CCOC(=O)c1c(C)[nH]c(C)c1C(=O)CN1C(=O)NC(CC(C)C)C1=O (centres undefined),-94*,-3,1%,7%,-6%
Cc1ccccc1OC1C=CC(C#Cc2ccc(Br)cc2)OC1CO (centres undefined),·,·,·,11%[13.5 µM],·
CCOc1cc(OCC)cc(C(=O)Nc2cccc(C(C)=O)c2)c1,-2,·,4%,-9%,-9%
Nc1nnnn1CC(=O)N/N=C/c1cc([N+](=O)[O-])ccc1Cl,·,·,2%,0%,·
Cc1cc(C)cc(-n2c(C)cc(/C=N/NC(=O)c3ccncc3)c2C)c1,·,·,17%,?,·
COc1ccc(N(CC(=O)Nc2ccc3c(c2)OCO3)S(=O)(=O)c2ccccc2)cc1,·,·,12%,-3%,·
CC(C(=O)Nc1ccc2c(c1)OCCO2)N1CCN(C(=O)c2ccco2)CC1 (centres undefined),?,-1,18%[38.3 µM],4%,-5%
O=C(N/N=C/c1c[nH]c2ccccc12)c1[nH]c2ccc(Br)cc2c1-c1ccccc1,-112*,-1,12%,?,?
COc1ccc(C(=O)Nc2nc3c(s2)CCCC3)cc1S(=O)(=O)N1CCCc2ccccc21,-123*,·,4%,?,?
N#C/C(=C/c1ccc(N2CCOCC2)o1)C(=O)Nc1ccccc1,·,·,28%,22µM*,·
O=C(OCCN1C(=O)c2ccccc2C1=O)c1ccc(S(=O)(=O)N2CCCCCC2)cc1,-4,0,37%[38.3 µM],-3%,-8%
CCCc1[nH]n(-c2nc3ccccc3s2)c(=O)c1C=NCC1CCCO1 (centres undefined),-20,0,-2%[38.3 µM],25µM*,-20%
CN(C)Cc1cc(C(C)(C)C)ccc1-c1ccc(C(C)(C)C)cc1CN(C)C,·,·,-9%,4%[13.5 µM],-2%
CC(=O)OC[C@@H]1O[C@H](C/C=N\OC[C@@H](O)COCc2ccco2)C=C[C@@H]1OC(C)=O,·,·,·,8%[13.5 µM],·
O=C(/C=C/c1ccccc1)N/C(=C/c1ccccc1)C(=O)N1CCCCC1,11,-16,·,14µM*,·
COc1c(C=O)c(=O)[nH]c2c(OC)cccc12,·,·,7%,?,-20%
COc1ccc(CCNC2CC(=O)N(CCc3ccccc3)C2=O)cc1OC (centres undefined),2,-2,7%[38.3 µM],?,-12%
COc1ccc(C(=O)NCCSc2ccc(C)cc2)cc1,-13,·,3%,10µM*,-13%
COc1ccc(OC)c(NS(=O)(=O)c2ccc(NC(C)=O)cc2)c1,-27,-5,19%[38.3 µM],12%,-14%
Cc1cc([N+](=O)[O-])cc(C)c1OCC(=O)N/N=C/c1ccc(OC(=O)c2ccccc2Br)cc1,62,·,7%,13%,-6%
CCOc1ccccc1N/C(=C(/C(Cl)=C(Cl)Cl)[N+](=O)[O-])n1cncn1,10,-5,-14%[38.3 µM],20µM*,-16%
COc1ccc(CNC(=O)COC(=O)C2CC3C=CC2C3)cc1 (centres undefined),5,8,-3%,11µM*,?
COc1ccc(CCNC(=O)c2cccnc2SC)cc1,·,·,1%,8%,·
Clc1ccc(-c2nc3ccncc3[nH]2)cc1,13,·,0%,11µM*,?
SMILES,PNC assembly inh,IMPase cell inh,IMPase Li cell,ALDH1A1 block,HPGD inh
COC(=O)C(Cc1ccccc1)NC(=O)C(N)CC(=O)O (centres undefined),·,·,5%,-1%,-1%
Cc1ccc(S(=O)(=O)/N=C(\CN2CCCCC2)N2CCOCC2)cc1,-1,6,4%[38.3 µM],11µM*,-4%
CC(=O)Nc1ccc(NC(=O)COC(=O)c2cnccn2)cc1,·,·,-3%,?,·
O=C(CCS(=O)(=O)c1ccc(Cl)cc1)NCCc1c[nH]c2ccccc12,·,·,-4%,28µM*,·
CCC(=O)OCCNc1cc(SCCC(=O)OC)c2nonc2c1[N+](=O)[O-],25,5,4%,?,?
CCCOC(=O)C1=C(C)OC23OC(N)=C(C#N)C12C(=O)c1ccccc13 (centres undefined),-25,-10,16%,?,-12%
O=C(O)COc1ccc(OCCNC[C@H](O)COc2ccccc2)cc1,·,·,-3%,9%,·
O=C(O)CCC(=O)N1CCCC1C(=O)O (centres undefined),·,·,6%,-3%,-7%
Cc1ccc(S(=O)(=O)N2CCCCC2)cc1NC(=O)CSc1nnc(N)s1,·,·,10%,-7%,·
CCCc1nc(S(=O)(=O)Cc2ccc(Cl)cc2Cl)n[nH]1,-116*,10,·,-4%,·
